Test results: the supplement of paper PMC12340641
Where a name gives a salt, the structure may show the parent alone.

target: IKZF1 (dCK*-IKZF1 fusion in HEK293FT) (UniProt Q13422); assay: inhibition of IKZF1 HTRF signal (DMSO = 0%, pomalidomide 10 uM = 100%); higher = lower IKZF1 protein level; conditions: compound concentration: 5 uM, overnight (~20 h)
Method in brief: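 HEK293FT cells stably expressing a dCK*-IKZF1 fusion (2000/well, 384-well) were treated overnight at 37 °C with 5 μM compound in single wells. They were then lysed 30 min at room temperature, and lysate was incubated overnight with a commercial HTRF total-IKZF1 antibody kit. The time-resolved FRET ratio (665/620 nm) was background-subtracted. Percent inhibition of IKZF1 signal was normalised per plate to vehicle (0%) and a reference degrader (100%).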

Sequence of IKZF1 (dCK*-IKZF1 fusion in HEK293FT) (Q13422 whole entry, looked up, the tested form may be a part): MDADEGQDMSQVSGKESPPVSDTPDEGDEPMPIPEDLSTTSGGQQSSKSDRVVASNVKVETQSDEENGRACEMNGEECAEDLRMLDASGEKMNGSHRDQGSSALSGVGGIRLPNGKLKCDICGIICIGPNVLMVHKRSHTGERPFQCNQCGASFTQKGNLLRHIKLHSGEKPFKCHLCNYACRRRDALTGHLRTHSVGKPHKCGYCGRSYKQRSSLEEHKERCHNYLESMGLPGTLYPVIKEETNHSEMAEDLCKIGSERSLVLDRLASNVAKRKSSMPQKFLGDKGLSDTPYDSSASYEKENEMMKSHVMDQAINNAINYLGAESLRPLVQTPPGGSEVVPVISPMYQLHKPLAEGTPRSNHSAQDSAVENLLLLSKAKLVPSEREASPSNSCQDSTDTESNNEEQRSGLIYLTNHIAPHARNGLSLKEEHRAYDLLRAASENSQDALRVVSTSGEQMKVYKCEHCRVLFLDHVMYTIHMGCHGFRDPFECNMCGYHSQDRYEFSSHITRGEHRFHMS

Going from `C[C@H]1[C@H](OC(=O)CCC(=O)O)O[C@@H]2O[C@@]3(C)CC[C@H]4[C@H](C)CC[C@@H]1[C@@]24OO3` to `C=CCNc1c(O)cc2c(O)c1C[C@@H](C)C[C@H](OC)[C@H](O)[C@@H](C)/C=C(\C)[C@H](OC(N)=O)[C@@H](OC)/C=C\C=C(/C)C(=O)N2` [Retaspimycin (Hydrochloride)], the “inhibition of IKZF1 HTRF signal” value falls from 37.4% to -31%.

Going from `Clc1cccc(Cl)c1CSc1nnc(-c2cnccn2)s1` [yoda-1] to `O=C(Nc1ccc(Cl)cc1)Nc1ccc(Cl)c(Cl)c1` [Triclocarban], the “inhibition of IKZF1 HTRF signal” value rises from 3.26% to 15.1%.

Compared with `CCCCCCCCCCC(CO)CCCCCCCC` (stereo not drawn) [2-Octyldodecan-1-ol], `O=C(CCCCCCC(O)=NO)Nc1ccccc1` [Vorinostat] is higher in “inhibition of IKZF1 HTRF signal” value: -45% for the first, -44.5% for the second.

First: c1ccc(C2(c3ccccc3)CC2=C2NCCN2)cc1 [cibenzoline]
Second: O=c1c(-c2ccccc2)c1-c1ccccc1 [diphencyprone]
The “inhibition of IKZF1 HTRF signal” value of the first is lower: -50% for the first, -25.4% for the second.

First: CNCC(O)c1ccc(O)c(O)c1 (racemic) [DL-Adrenaline]
Second: CCC(=N\O)/C(C)=C/c1ccc(F)cc1
The “inhibition of IKZF1 HTRF signal” value of the first is lower: 10.3% for the first, 12.6% for the second.

First: CC(CN(C)C)CN1c2ccccc2Sc2ccccc21 (stereo not drawn)
Second: CC(NCCC(c1ccccc1)c1ccccc1)c1ccccc1 (stereo not drawn) [fendiline]
The “inhibition of IKZF1 HTRF signal” value of the first is lower: -50.1% for the first, -38% for the second.

Compared with `COc1ccc2nc3cc(Cl)ccc3c(Nc3cc(CN4CCCC4)c(O)c(CN4CCCC4)c3)c2n1`, `CCN1CCN(Cc2ccc(-c3cc4c(N[C@H](C)c5ccccc5)ncnc4[nH]3)cc2)CC1` is lower in “inhibition of IKZF1 HTRF signal” value: -32.1% for the first, -37.1% for the second.

Going from `Cc1ccnc(NS(=O)(=O)c2ccc(N)cc2)n1` to `CCCNC(=O)NS(=O)(=O)c1ccc(Cl)cc1`, the “inhibition of IKZF1 HTRF signal” value falls from -32.2% to -35.8%.

Going from `O=C1c2ccccc2C(Cc2ccncc2)(Cc2ccncc2)c2ccccc21` to `CC1(C)C(=O)N=C2C1=C(O)C(=O)c1ccccc12`, the “inhibition of IKZF1 HTRF signal” value rises from -38.8% to 80%.

Compared with `O=[N+]([O-])c1ccc(O)c2ncccc12`, `CCn1c(=O)[nH]c2ccccc21` is lower in “inhibition of IKZF1 HTRF signal” value: -23.9% for the first, -34.6% for the second.

Compared with `C[n+]1c2cc(N)ccc2cc2ccc(N)cc21.Nc1ccc2cc3ccc(N)cc3nc2c1` [Acriflavine hydrochloride], `CC(C)n1nc(-c2ccc3oc(N)nc3c2)c2c(N)ncnc21` is higher in “inhibition of IKZF1 HTRF signal” value: 6.76% for the first, 83.3% for the second.

Compared with `C/C(=N\NC(=S)N1CCC1)c1ccccn1`, `Cc1cccc(CCN2CCC(C(=O)c3ccc(NS(C)(=O)=O)cc3)CC2)n1` is lower in “inhibition of IKZF1 HTRF signal” value: -11.1% for the first, -18.6% for the second.

Going from `OC(c1cc(C(F)(F)F)nc2c(C(F)(F)F)cccc12)C1CCCCN1` (stereo not drawn) to `O=C1[C@H]2CCCC[C@H]2C(=O)N1CCCCN1CCN(c2nsc3ccccc23)CC1` [Perospirone], the “inhibition of IKZF1 HTRF signal” value rises from -31.6% to 16.4%.

Compared with `COc1ccc(C2CC(c3c(O)cc(C)oc3=O)=NCCS2)c(OC)c1` (stereo not drawn), `COc1cc(/C=C2\CCC/C(=C\c3ccc(O)c(OC)c3)C2=O)ccc1O` [cyclovalone] is lower in “inhibition of IKZF1 HTRF signal” value: -11% for the first, -30.9% for the second.

Compared with `COCCOC(=O)C1=C(C)NC(C)=C(C(=O)OC/C=C/c2ccccc2)C1c1cccc([N+](=O)[O-])c1` (stereo not drawn) [cilnidipine], `CCOC(=O)C1=C(C)NC(C)=C(C(=O)OC)C1c1cccc([N+](=O)[O-])c1` (stereo not drawn) is lower in “inhibition of IKZF1 HTRF signal” value: -8.24% for the first, -32.3% for the second.

Going from `COC(=O)Nc1nc2ccc(S(=O)c3ccccc3)cc2[nH]1` (stereo not drawn) to `CC[C@H](CO)Nc1nc(Nc2cccc(-c3ccccn3)c2)c2ncn(C(C)C)c2n1`, the “inhibition of IKZF1 HTRF signal” value falls from 5.34% to -29.5%.

Going from `Cc1cc([C@H](C(=O)N2C[C@H](O)C[C@H]2C(=O)N[C@@H](CC(=O)N2CCC(C#Cc3ccc(C(=O)N[C@H]4C(C)(C)[C@H](Oc5ccc(C#N)c(Cl)c5)C4(C)C)cc3)CC2)c2ccccc2)C(C)C)on1` to `CCC1/C=C(\C)CC(C)CC(OC)C2OC(O)(C(=O)C(=O)N3CCCCC3C(=O)OC(/C(C)=C/C3CCC(O)C(OC)C3)C(C)C(O)CC1=O)C(C)CC2OC` (stereo not drawn) [Ascomycin (FK520)], the “inhibition of IKZF1 HTRF signal” value falls from 9.95% to 4.12%.

Going from `Oc1ccc(/C=C/c2cc(O)cc(O)c2)cc1` [Resveratrol] to `O=C1C=Cc2cc(Br)ccc2C1=O` [bonaphthone], the “inhibition of IKZF1 HTRF signal” value rises from -25.5% to 23%.

Compared with `CC1(S(=O)(=O)[O-])CC(=O)c2ccccc2C1=O` (stereo not drawn) [menadione-bisulfite], `COc1cc([C@@H]2c3cc4c(cc3[C@@H](O[C@@H]3O[C@@H]5CO[C@@H](C)O[C@H]5[C@H](O)[C@H]3O)[C@H]3COC(=O)[C@H]23)OCO4)cc(OC)c1OP(=O)(O)O` [Etoposide phosphate] is lower in “inhibition of IKZF1 HTRF signal” value: 9.55% for the first, -12.6% for the second.
